# According to ChEMBL document CHEMBL1961873, “Compounds: GSK PKIS; Assays: Nanosyn kinase panel” (2012):
# Biological target: Mitogen-activated protein kinase kinase kinase kinase 4 (Homo sapiens) (UniProt O95819);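 note: reported figure is an averaged inhibition value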
# Conditions: at 1 µM
# Sequence of Mitogen-activated protein kinase kinase kinase kinase 4 (Homo sapiens) (O95819 2-1239 limits assumed): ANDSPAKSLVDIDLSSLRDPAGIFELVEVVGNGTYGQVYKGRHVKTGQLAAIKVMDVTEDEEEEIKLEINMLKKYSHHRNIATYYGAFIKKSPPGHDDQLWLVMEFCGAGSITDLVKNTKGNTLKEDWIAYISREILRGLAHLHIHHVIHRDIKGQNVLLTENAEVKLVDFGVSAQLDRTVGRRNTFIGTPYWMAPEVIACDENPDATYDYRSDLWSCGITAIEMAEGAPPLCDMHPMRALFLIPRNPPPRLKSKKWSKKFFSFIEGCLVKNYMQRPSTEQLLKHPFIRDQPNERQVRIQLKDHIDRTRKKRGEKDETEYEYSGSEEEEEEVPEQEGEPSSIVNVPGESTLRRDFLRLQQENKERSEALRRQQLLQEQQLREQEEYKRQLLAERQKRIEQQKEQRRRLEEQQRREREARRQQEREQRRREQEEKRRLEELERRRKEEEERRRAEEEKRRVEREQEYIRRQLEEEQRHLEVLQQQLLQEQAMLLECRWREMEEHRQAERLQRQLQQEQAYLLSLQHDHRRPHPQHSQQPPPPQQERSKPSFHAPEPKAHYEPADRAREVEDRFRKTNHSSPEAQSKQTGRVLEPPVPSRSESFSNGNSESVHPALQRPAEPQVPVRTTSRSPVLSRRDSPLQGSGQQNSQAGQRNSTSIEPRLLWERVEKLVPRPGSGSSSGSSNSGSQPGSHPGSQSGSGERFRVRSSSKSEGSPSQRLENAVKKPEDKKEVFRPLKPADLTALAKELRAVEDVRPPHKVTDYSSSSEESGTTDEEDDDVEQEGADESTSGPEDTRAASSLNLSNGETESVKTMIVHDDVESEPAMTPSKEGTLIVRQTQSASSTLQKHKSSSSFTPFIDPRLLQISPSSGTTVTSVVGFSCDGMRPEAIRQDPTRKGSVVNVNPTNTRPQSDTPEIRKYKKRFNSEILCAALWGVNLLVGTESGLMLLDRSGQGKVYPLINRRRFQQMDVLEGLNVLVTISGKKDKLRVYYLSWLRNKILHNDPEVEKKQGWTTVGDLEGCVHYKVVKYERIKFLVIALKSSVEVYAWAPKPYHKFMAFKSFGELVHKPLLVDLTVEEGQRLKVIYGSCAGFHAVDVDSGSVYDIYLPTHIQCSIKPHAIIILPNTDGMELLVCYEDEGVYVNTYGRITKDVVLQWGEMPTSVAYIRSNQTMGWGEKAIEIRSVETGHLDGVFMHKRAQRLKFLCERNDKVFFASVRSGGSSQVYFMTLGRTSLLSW
row,SMILES,inhibition [%]
1,NS(=O)(=O)c1ccc(N/C=C2\C(=O)Nc3ccc4ncsc4c32)cc1,76.9
2,CCn1c(-c2nonc2N)nc2c(C#CCN)ncc(OCCCN)c21,6.77
3,COc1cc(C=NNc2ncnc3c2cnn3Cc2ccccc2)ccc1O,7.51
4,Fc1ccc(-c2ncn(C3CCNCC3)c2-c2ccnc(Oc3ccccc3)n2)cc1,6.15
5,COc1cccc(COc2cc(-n3cnc4ccccc43)sc2C(N)=O)c1,18.5
6,Nc1nonc1-c1nc2cnccc2n1C1CCCCC1,46.2
7,COc1cc2c(cc1Nc1nc(Nc3ccsc3C(N)=O)c3cc[nH]c3n1)N(C(=O)CN(C)C)CCC2,14.9
8,NS(=O)(=O)c1ccc(-c2ccc3c(NC(=O)C4CC4)n[nH]c3c2)cc1,5.23
9,COc1cccc(-n2ncc3c(N/N=C/c4ccncc4)ncnc32)c1,67.7
10,Cc1cc(-c2ccco2)cc(C)c1/C=C/c1cncc(-c2nn[nH]n2)c1,-0.27
11,CCn1c(-c2nonc2N)nc2c(C#CC(C)(C)O)ncc(OCC3CCNCC3)c21,17.6
12,NC(=O)c1sc(-n2cnc3cc(C(F)(F)F)ccc32)cc1OCc1ccccc1Br,12.4
13,CCn1c(-c2nonc2N)nc2c(C#CC(C)(C)O)nc(O[C@@H](CN)c3ccccc3)cc21,20.4
14,CCn1c(-c2nonc2N)nc2c(C#CC(C)(C)O)ncc(OC[C@@H]3CCCN3)c21,2.54

# Biological target: Dual specificity mitogen-activated protein kinase kinase 1 (Homo sapiens) (UniProt Q02750)
# Conditions: at 0.1 µM
# Sequence of Dual specificity mitogen-activated protein kinase kinase 1 (Homo sapiens) (Q02750 whole entry): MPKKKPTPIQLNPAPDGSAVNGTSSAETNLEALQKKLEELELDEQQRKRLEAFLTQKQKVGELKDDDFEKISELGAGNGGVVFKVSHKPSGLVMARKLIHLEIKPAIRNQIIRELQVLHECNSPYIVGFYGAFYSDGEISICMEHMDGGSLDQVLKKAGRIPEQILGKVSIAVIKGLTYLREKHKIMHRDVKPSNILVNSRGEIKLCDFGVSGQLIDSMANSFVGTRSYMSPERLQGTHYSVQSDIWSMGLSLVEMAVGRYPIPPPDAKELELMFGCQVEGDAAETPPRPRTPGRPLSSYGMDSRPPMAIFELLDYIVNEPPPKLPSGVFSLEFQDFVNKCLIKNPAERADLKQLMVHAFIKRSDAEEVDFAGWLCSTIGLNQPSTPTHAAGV
row,SMILES,inhibition [%]
1,NS(=O)(=O)c1ccc(N/C=C2\C(=O)Nc3ccc4ncsc4c32)cc1,8.75
2,CCn1c(-c2nonc2N)nc2c(C#CCN)ncc(OCCCN)c21,-2.28
3,COc1cc(C=NNc2ncnc3c2cnn3Cc2ccccc2)ccc1O,-3.29
4,Fc1ccc(-c2ncn(C3CCNCC3)c2-c2ccnc(Oc3ccccc3)n2)cc1,1.34
5,COc1cccc(COc2cc(-n3cnc4ccccc43)sc2C(N)=O)c1,0.36
6,Nc1nonc1-c1nc2cnccc2n1C1CCCCC1,0.13
7,COc1cc2c(cc1Nc1nc(Nc3ccsc3C(N)=O)c3cc[nH]c3n1)N(C(=O)CN(C)C)CCC2,-3.96
8,NS(=O)(=O)c1ccc(-c2ccc3c(NC(=O)C4CC4)n[nH]c3c2)cc1,1.7
9,COc1cccc(-n2ncc3c(N/N=C/c4ccncc4)ncnc32)c1,7.89
10,Cc1cc(-c2ccco2)cc(C)c1/C=C/c1cncc(-c2nn[nH]n2)c1,3.02
11,CCn1c(-c2nonc2N)nc2c(C#CC(C)(C)O)ncc(OCC3CCNCC3)c21,5.08
12,NC(=O)c1sc(-n2cnc3cc(C(F)(F)F)ccc32)cc1OCc1ccccc1Br,2.56
13,CCn1c(-c2nonc2N)nc2c(C#CC(C)(C)O)nc(O[C@@H](CN)c3ccccc3)cc21,-0.01
14,CCn1c(-c2nonc2N)nc2c(C#CC(C)(C)O)ncc(OC[C@@H]3CCCN3)c21,1.6

# Biological target: Dual specificity mitogen-activated protein kinase kinase 1 (Homo sapiens) (UniProt Q02750)
# Conditions: at 1 µM
row,SMILES,inhibition [%]
1,NS(=O)(=O)c1ccc(N/C=C2\C(=O)Nc3ccc4ncsc4c32)cc1,42.9
2,CCn1c(-c2nonc2N)nc2c(C#CCN)ncc(OCCCN)c21,-2.9
3,COc1cc(C=NNc2ncnc3c2cnn3Cc2ccccc2)ccc1O,-4.65
4,Fc1ccc(-c2ncn(C3CCNCC3)c2-c2ccnc(Oc3ccccc3)n2)cc1,3.93
5,COc1cccc(COc2cc(-n3cnc4ccccc43)sc2C(N)=O)c1,0.58
6,Nc1nonc1-c1nc2cnccc2n1C1CCCCC1,7.67
7,COc1cc2c(cc1Nc1nc(Nc3ccsc3C(N)=O)c3cc[nH]c3n1)N(C(=O)CN(C)C)CCC2,-5.54
8,NS(=O)(=O)c1ccc(-c2ccc3c(NC(=O)C4CC4)n[nH]c3c2)cc1,2
9,COc1cccc(-n2ncc3c(N/N=C/c4ccncc4)ncnc32)c1,7.23
10,Cc1cc(-c2ccco2)cc(C)c1/C=C/c1cncc(-c2nn[nH]n2)c1,3.14
11,CCn1c(-c2nonc2N)nc2c(C#CC(C)(C)O)ncc(OCC3CCNCC3)c21,4.1
12,NC(=O)c1sc(-n2cnc3cc(C(F)(F)F)ccc32)cc1OCc1ccccc1Br,1.52
13,CCn1c(-c2nonc2N)nc2c(C#CC(C)(C)O)nc(O[C@@H](CN)c3ccccc3)cc21,6.28
14,CCn1c(-c2nonc2N)nc2c(C#CC(C)(C)O)ncc(OC[C@@H]3CCCN3)c21,0.19

# Biological target: Misshapen-like kinase 1 (Homo sapiens) (UniProt Q8N4C8);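 note: mean inhibition value reported, from GSK PKIS kinase profiling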
# Conditions: at 0.1 µM
# Sequence of Misshapen-like kinase 1 (Homo sapiens) (Q8N4C8 whole entry, looked up): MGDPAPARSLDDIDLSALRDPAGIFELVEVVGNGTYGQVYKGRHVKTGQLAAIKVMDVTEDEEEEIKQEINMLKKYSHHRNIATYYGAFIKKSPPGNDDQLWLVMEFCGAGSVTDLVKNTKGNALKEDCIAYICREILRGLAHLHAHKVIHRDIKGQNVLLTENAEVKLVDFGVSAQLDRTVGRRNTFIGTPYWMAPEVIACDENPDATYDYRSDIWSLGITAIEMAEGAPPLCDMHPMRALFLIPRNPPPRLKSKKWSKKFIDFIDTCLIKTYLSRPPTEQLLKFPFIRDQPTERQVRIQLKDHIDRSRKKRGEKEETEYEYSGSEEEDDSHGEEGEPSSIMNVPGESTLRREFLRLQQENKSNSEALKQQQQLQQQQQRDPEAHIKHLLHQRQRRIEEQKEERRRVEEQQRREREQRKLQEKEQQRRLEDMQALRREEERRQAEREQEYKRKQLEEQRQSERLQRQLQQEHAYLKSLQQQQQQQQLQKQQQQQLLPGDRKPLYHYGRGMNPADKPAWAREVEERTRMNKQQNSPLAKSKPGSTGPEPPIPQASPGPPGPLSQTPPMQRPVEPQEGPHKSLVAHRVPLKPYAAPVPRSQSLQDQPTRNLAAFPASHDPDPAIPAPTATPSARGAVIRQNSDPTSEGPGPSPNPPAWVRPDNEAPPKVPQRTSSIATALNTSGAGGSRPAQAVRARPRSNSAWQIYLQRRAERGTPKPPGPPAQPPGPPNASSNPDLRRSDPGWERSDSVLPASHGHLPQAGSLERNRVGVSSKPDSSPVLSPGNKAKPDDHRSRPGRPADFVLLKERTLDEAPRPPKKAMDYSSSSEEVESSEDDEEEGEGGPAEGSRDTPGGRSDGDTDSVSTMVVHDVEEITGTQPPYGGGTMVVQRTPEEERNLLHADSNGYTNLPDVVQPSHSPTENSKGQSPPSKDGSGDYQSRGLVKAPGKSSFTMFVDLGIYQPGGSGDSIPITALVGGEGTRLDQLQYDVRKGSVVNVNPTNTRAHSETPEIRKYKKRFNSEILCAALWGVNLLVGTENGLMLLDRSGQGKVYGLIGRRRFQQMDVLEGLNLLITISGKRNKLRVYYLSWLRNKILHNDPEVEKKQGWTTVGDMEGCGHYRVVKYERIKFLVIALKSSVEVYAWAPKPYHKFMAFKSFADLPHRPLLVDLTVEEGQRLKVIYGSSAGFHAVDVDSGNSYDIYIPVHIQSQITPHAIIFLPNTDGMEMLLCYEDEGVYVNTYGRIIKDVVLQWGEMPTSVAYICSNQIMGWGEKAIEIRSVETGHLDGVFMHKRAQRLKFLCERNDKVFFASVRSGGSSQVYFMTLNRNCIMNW
row,SMILES,inhibition [%]
1,NS(=O)(=O)c1ccc(N/C=C2\C(=O)Nc3ccc4ncsc4c32)cc1,45.2
2,CCn1c(-c2nonc2N)nc2c(C#CCN)ncc(OCCCN)c21,-0.45
3,COc1cc(C=NNc2ncnc3c2cnn3Cc2ccccc2)ccc1O,-2.43
4,Fc1ccc(-c2ncn(C3CCNCC3)c2-c2ccnc(Oc3ccccc3)n2)cc1,2.7
5,COc1cccc(COc2cc(-n3cnc4ccccc43)sc2C(N)=O)c1,3.1
6,Nc1nonc1-c1nc2cnccc2n1C1CCCCC1,2.02
7,COc1cc2c(cc1Nc1nc(Nc3ccsc3C(N)=O)c3cc[nH]c3n1)N(C(=O)CN(C)C)CCC2,13.3
8,NS(=O)(=O)c1ccc(-c2ccc3c(NC(=O)C4CC4)n[nH]c3c2)cc1,3.12
9,COc1cccc(-n2ncc3c(N/N=C/c4ccncc4)ncnc32)c1,16.2
10,Cc1cc(-c2ccco2)cc(C)c1/C=C/c1cncc(-c2nn[nH]n2)c1,1.5
11,CCn1c(-c2nonc2N)nc2c(C#CC(C)(C)O)ncc(OCC3CCNCC3)c21,5.98
12,NC(=O)c1sc(-n2cnc3cc(C(F)(F)F)ccc32)cc1OCc1ccccc1Br,4.93
13,CCn1c(-c2nonc2N)nc2c(C#CC(C)(C)O)nc(O[C@@H](CN)c3ccccc3)cc21,2.21
14,CCn1c(-c2nonc2N)nc2c(C#CC(C)(C)O)ncc(OC[C@@H]3CCCN3)c21,0.63
